Measurements as given in PubChem BioAssay (NCATS).
Results filed as inconclusive are left out. Activity calls are given as the source filed them. Calls come from the whole dose curve; as a rule, active = well fitted curve in the direction sought with a large enough effect; inconclusive = small, poorly fitted or top-dose-only effect, or another doubt; inactive = no such curve, though single readings can be large; an effect the other way counts as inactive or inconclusive.

Assays:
[1] = system: MCC-13; experiment: qHTS assay to identify novel small-molecules to repurpose for Merkel cell carcinoma treatment (AID 1296009); settings: MCC and control cell lines, CellTiter-Glo viability, 72 h; series mostly up to 46 µM; note: nearly all actives have a fitted effect of over 60% in size; note: potency is the fitted concentration of half-maximal effect
Outline: (§1)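 CellTiter-Glo luminescence after 72 hr compound exposure at 37 degree celsius gave cell viability. Libraries NPC and MIPE were run as 8- and 11-point dose responses; RLUs normalized to DMSO (negative) and no-cell (cytotoxicity) controls.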

[2] = system: MCC-26; experiment: as above; settings: MCC and control cell lines, CellTiter-Glo viability, 72 h; series mostly up to 46 µM
Outline: as §1

[3] = system: MKL-1; experiment: as above; settings: MCC and control cell lines, CellTiter-Glo viability, 72 h; series mostly up to 46 µM
Outline: as §1

[4] = system: MKL-2; experiment: as above; settings: MCC and control cell lines, CellTiter-Glo viability, 72 h; series mostly up to 46 µM
Outline: as §1

[5] = system: UISO; experiment: as above; settings: MCC and control cell lines, CellTiter-Glo viability, 72 h; series mostly up to 46 µM
Outline: as §1

[6] = system: WaGa; experiment: as above; settings: MCC and control cell lines, CellTiter-Glo viability, 72 h; series mostly up to 46 µM
Outline: as §1

[7] = system: C33A; experiment: Primary qHTS to identify gynecologic anti-cancer compounds using libraries of approved drugs and bioactive compounds (AID 1345084); settings: Gynecologic cancer cell panel viability, ATPlite luminescence, 48 h; series mostly up to 57.5 µM; note: nearly all actives have a fitted effect of over 55% in size
Outline: (§2)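 48 h compound exposure at 37 C, 5% CO2; five-point qHTS. ATPlite luminescence readout of cell ATP.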

[8] = system: CAOV3; experiment: as above; settings: Gynecologic cancer cell panel viability, ATPlite luminescence, 48 h; series mostly up to 57.5 µM
Outline: as §2

[9] = system: CASKI; experiment: as above; settings: Gynecologic cancer cell panel viability, ATPlite luminescence, 48 h; series mostly up to 57.5 µM
Outline: as §2

[10] = system: Es-2; experiment: as above; settings: Gynecologic cancer cell panel viability, ATPlite luminescence, 48 h; series mostly up to 57.5 µM
Outline: as §2

[11] = system: HeLa; experiment: as above; settings: Gynecologic cancer cell panel viability, ATPlite luminescence, 48 h; series mostly up to 57.5 µM
Outline: as §2

[12] = system: Hek293T; experiment: as above; settings: Gynecologic cancer cell panel viability, ATPlite luminescence, 48 h, control line for the selectivity index; series mostly up to 57.5 µM
Outline: as §2

[13] = system: JEG-3; experiment: as above; settings: Gynecologic cancer cell panel viability, ATPlite luminescence, 48 h; series mostly up to 57.5 µM
Outline: as §2

[14] = system: OV90; experiment: as above; settings: Gynecologic cancer cell panel viability, ATPlite luminescence, 48 h; series mostly up to 57.5 µM
Outline: as §2

[15] = system: PA-1; experiment: as above; settings: Gynecologic cancer cell panel viability, ATPlite luminescence, 48 h; series mostly up to 57.5 µM
Outline: as §2

[16] = system: SKOV3; experiment: as above; settings: Gynecologic cancer cell panel viability, ATPlite luminescence, 48 h; series mostly up to 57.5 µM
Outline: as §2

[17] = system: Tov-21-G; experiment: as above; settings: Gynecologic cancer cell panel viability, ATPlite luminescence, 48 h; series mostly up to 57.5 µM
Outline: as §2

[18] = system: Tov112D; experiment: as above; settings: Gynecologic cancer cell panel viability, ATPlite luminescence, 48 h; series mostly up to 57.5 µM
Outline: as §2

Measured: Potency

N#CC(c1ccnc(NCCc2cccnc2)n1)c1nc2ccccc2s1 (stereo not drawn)
inactive: [1] | [2] | [3] | [4] | [5]

OCCn1cc(-c2ccc3c(c2)CCC3=NO)c(-c2ccncc2)n1
inactive: [1] | [2] | [3] | [4] | [5] | [6]

CCCCCCCCCCCCCC(=O)N[C@H](CO)[C@H](O)c1ccc([N+](=O)[O-])cc1
inactive: [1] | [2] | [3] | [4] | [5] | [6]

CCOc1ccccc1N=Nc1c(C)[nH]n(-c2nc(-c3ccccc3)cs2)c1=O
inactive: [1] | [2] | [3] | [4] | [5] | [6]

O=C(Nc1ccccc1)Nc1ccc(-c2ccc(C(=O)[C@H]3CCC[C@H]3C(=O)O)cc2)cc1
inactive: [1] | [2] | [3] | [4] | [5] | [6]

C=C[C@@H]1CN2CCC1C[C@@H]2C(O)c1ccnc2ccc(OC)cc12 (stereo partly drawn)
inactive: [1] | [2] | [3] | [4] | [5] | [6]

COc1cc(Cl)cn2c(-c3cccc(NC4CNC4)n3)cnc12
inactive: [1] | [2] | [3] | [4] | [5] | [6]

O=[N+]([O-])c1ccc(Nc2ccccc2-c2ccccc2)c2nonc12
inactive: [1] | [2] | [3] | [4] | [5] | [6]

Cc1c(-c2cccc3c(CCCOc4cccc5ccccc45)c(C(=O)O)n(Cc4cccnc4)c23)c(COc2ccc(N3CCN([S+](=O)([O-])N(C)C)CC3)cc2)nn1C
inactive: [1] | [2] | [3] | [4] | [5] | [6]

N[C@@H](CC(=O)N1CCn2c(nnc2C(F)(F)F)C1)Cc1cc(F)c(F)cc1F
inactive: [1] | [2] | [3] | [4] | [5] | [6]

O=S(=O)(O)c1ccc2cc(N=Nc3cc(S(=O)(=O)O)c4cccnc4c3O)ccc2c1
inactive: [1] | [2] | [3] | [4] | [5] | [6] | [7] | [8] | [9] | [10] | [11] | [12] | [13] | [14] | [15] | [16] | [17] | [18]

OC[C@H]1O[C@@H](OCCc2ccc(O)cc2)[C@H](O)[C@@H](O)[C@H]1O
inactive: [1] | [2] | [3] | [4] | [5] | [6] | [7] | [9] | [10] | [11] | [12] | [13] | [14] | [15] | [16] | [17] | [18]

O=C1CN2Cc3c(ccc(Cl)c3Cl)N=C2N1
inactive: [1] | [2] | [3] | [4] | [5] | [6]

CCCCn1c(=O)n(Cc2ccccc2F)c(=O)c2[nH]c(Cc3ccc(NC(C)=O)cc3)nc21
inactive: [1] | [2] | [3] | [4] | [5] | [6] | [7] | [9] | [10] | [11] | [12] | [13] | [14] | [15] | [17] | [18]

CCOC(=O)c1c(CSc2ccccc2)n(C)c2cc(Br)c(O)c(CN(C)C)c12
inactive: [1] | [2] | [3] | [4] | [5] | [6]

CCCCOCCOc1nc(-c2ccc(C(=O)O)c(F)c2)sc1C
inactive: [1] | [2] | [3] | [4] | [5] | [6]

Nc1ncnc2c1ncn2[C@@H]1O[C@H](CO)[C@@H](O)[C@@H]1O
active: [3] 14800 nM | [4] 1660 nM | [6] 1050 nM
inactive: [1] | [2] | [5]

O=C(Nc1cccc(C(F)(F)F)c1)Nc1cc(S(=O)(=O)NC2CC2)ccc1-c1ccsc1
inactive: [1] | [2] | [3] | [4] | [5] | [6] | [7] | [8] | [9] | [10] | [11] | [12] | [13] | [14] | [15] | [16] | [17] | [18]

CN(C)c1nc(Cc2ccc(NC(=O)c3ccc(C(F)(F)F)cc3)cc2)nc(N(C)C)c1CC(=O)O
inactive: [1] | [2] | [3] | [4] | [5] | [6] | [7] | [9] | [10] | [11] | [12] | [13] | [14] | [15] | [17] | [18]
